The values below come from PubChem BioAssay.

Assay [1] can be described thus: small molecules captured by biotinylated probe aFSTL3 – biochemical, small-molecule microarray, fluorescence 635/667, stem cell growth factor project, primary screen (AID 1064).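 Also: measures binding of the biotinylated anti-FSTL3 antibody to printed compounds.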 The settings on record: higher = more signal.
The nature of assay [2]: binders from COS7 lysate, DM2A8 probe, primary screen, torsin A project, cell lysate, small-molecule microarray, fluorescence 635/667 (AID 1065). The note with it: higher = more signal, COS7 lysate expressing mutant human TOR1A.
A short description of assay [3]: small molecules captured by biotinylated probe aFGF2 – biochemical, small-molecule microarray, fluorescence 635/667, stem cell growth factor project, primary screen (AID 1067).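 Also: measures binding of biotinylated aFGF2 protein to printed compounds on slides; z-score merges feature fluorescence and signal-to-noise across triplicate slides.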 The settings on record: higher = more signal.
Assay [4] in a line: small molecules captured by biotinylated probe aFGF10 – biochemical, small-molecule microarray, fluorescence 635/667, stem cell growth factor project, primary screen (AID 1071).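 Also: score merges 667 nm spot intensity and signal to noise from triplicate slides.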 The settings on record: higher = more signal.
Assay [5] has as its target Neurogenic locus notch homolog protein 2 (Homo sapiens) (UniProt Q04721). Put plainly: small molecules binding Notch2 protein – biochemical, small-molecule microarray, 635 nm fluorescence, stem cell growth factors, primary screen (AID 1073). The settings on record: higher = more signal.
In assay [6] the target is Pro-neuregulin-1, membrane-bound isoform (Homo sapiens) (UniProt Q02297). Put plainly: small molecules binding neuregulin-1 protein – biochemical, small-molecule microarray, fluorescence 635/667, psychiatric disease protein project, primary screen (AID 1075).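 Also: score combines 667 nm spot fluorescence with signal to noise.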 The note with it: NRG1 binding, 635 nm fluorescence, higher = more signal.
Assay [7] deals with Neuregulin-1 EGF-like domain. Put plainly: small molecules binding NRG1 EGF domain – biochemical, small-molecule microarray, 635 nm fluorescence, primary screen (AID 1081).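 Also: binding of the protein to compounds printed on small-molecule microarray slides.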 The settings on record: higher = more signal.
Assay [8] in a line: FRG1 expression reporter modulators in myotubes – cell-based, C2C12 myotubes, firefly/Renilla luciferase, luminescence, FRG1 inhibition for FSHD, primary screen (AID 1084). The settings on record: FRG1 promoter luciferase, higher = more signal, called active from +8 up or from −8 down.
A short description of assay [9]: small molecules captured by biotinylated probe aFST – biochemical, small-molecule microarray, fluorescence 635/667, stem cell growth factor project, primary screen (AID 1086).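 Also: score merges 667 nm fluorescence with signal-to-noise of each printed compound spot.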 The note with it: higher = more signal.
Assay [10] is described as follows: binders of probe aHhip on microarray, primary screen, stem cell growth factor project, biochemical, small-molecule microarray, fluorescence 635/667 (AID 1087).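 Also: score merges spot fluorescence at 667nm with spot signal to noise ratio.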 The note with it: higher = more signal.
The test system of assay [11] is PRMT1 (protein arginine N-methyltransferase 1). Description: small molecules binding arginine methyltransferase PRMT1 – biochemical, small-molecule microarray, 635 nm fluorescence, primary screen (AID 1088).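 Also: binding of Prmt1 protein to compounds spotted on small-molecule microarray slides.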 The note with it: higher = more signal.
Assay [12] in a line: growth effects on S. cerevisiae YJM789 – YJM789 clinical isolate, OD600, 24 h, basal, primary screen (AID 1089).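 Also: growth of clinical yeast isolate S. cerevisiae YJM 789 seeded 1000 cells per well; test concentration not given here.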 The note with it: higher = more signal, called active from +8 up or from −8 down.
Assay [13] in a line: S. pombe growth modifiers, basal conditions – strain 972, OD600, 24 h, no modulator, primary screen (AID 1090).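 Also: basal condition with compound alone and no growth modifier present; test concentration not given here.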 The settings on record: S. pombe 972 growth, higher = more signal, called active from +8 up or from −8 down.
Assay [14] in a line: budding yeast growth modifiers under rapamycin – strain BY4716, OD600, 96 h, primary screen (AID 1091). Also: test concentration not given here. The note with it: S. cerevisiae BY4716 + rapamycin, higher = more signal, called active from +8 up or from −8 down.
Assay [15] addresses Torsin-1A-interacting protein 2 (Homo sapiens) (UniProt Q8NFQ8). Put plainly: small molecules binding lysate-expressed LULL1 – cell lysate, human LULL1 lysate, 635/667 nm fluorescence, primary screen (AID 1092).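 Also: probe is lysate of COS7 cells overexpressing human LULL1; score merges per-feature 667 nm fluorescence with signal-to-noise.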 The note with it: small-molecule microarray, hLULL1 lysate binding, 635 nm fluorescence; higher = more signal.
Assay [16] can be described thus: optical density change of DRC41 E. coli – strain DRC41, OD650, 24 h, E. coli filamentation project, primary screen (AID 1093).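 Also: MC1000 strain lacking acrAB efflux and sulA so SOS filamentation is blocked; test concentration not given here.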 The settings on record: E. coli DRC41 growth, higher = more signal, called active from +8 up or from −8 down.
Assay [17] is described as follows: probe aLefty2 binding to arrayed compounds – biochemical, biotinylated probe, 635/667 nm fluorescence, primary screen (AID 1094).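 Also: score merges spot fluorescence near 667 nm with spot signal-to-noise ratio.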 The note with it: small-molecule microarray, higher = more signal.
The test system of assay [18] is Noggin (protein binding on small-molecule microarray). Description: small molecules binding Noggin protein – biochemical, 635/667 nm fluorescence, primary screen (AID 1095).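 Also: score merges 667 nm feature fluorescence with signal to noise over triplicate slides.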 The note with it: 635 nm fluorescence, higher = more signal.
The target of assay [19] is Neurogenic locus notch homolog protein 3 (Homo sapiens) (UniProt Q9UM47). Description: small molecules binding NOTCH3 protein – biochemical, 635/667 nm fluorescence, primary screen (AID 1096). The note with it: small-molecule microarray, 635 nm fluorescence, higher = more signal.
Assay [20] can be described thus: probe aEGFR binding to arrayed compounds – biochemical, biotinylated probe, 635/667 nm fluorescence, primary screen (AID 1097).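 Also: probe is a biotinylated anti-EGFR antibody binding compounds printed on slides; score combines fluorescence near 667 nm and signal to noise of each spot.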 The settings on record: small-molecule microarray, higher = more signal.

Each structure is given as a SMILES string. Calls of active or inactive are those of the source.

Neurogenic locus notch homolog protein 3 (Homo sapiens), sequence (Q9UM47 whole entry, looked up): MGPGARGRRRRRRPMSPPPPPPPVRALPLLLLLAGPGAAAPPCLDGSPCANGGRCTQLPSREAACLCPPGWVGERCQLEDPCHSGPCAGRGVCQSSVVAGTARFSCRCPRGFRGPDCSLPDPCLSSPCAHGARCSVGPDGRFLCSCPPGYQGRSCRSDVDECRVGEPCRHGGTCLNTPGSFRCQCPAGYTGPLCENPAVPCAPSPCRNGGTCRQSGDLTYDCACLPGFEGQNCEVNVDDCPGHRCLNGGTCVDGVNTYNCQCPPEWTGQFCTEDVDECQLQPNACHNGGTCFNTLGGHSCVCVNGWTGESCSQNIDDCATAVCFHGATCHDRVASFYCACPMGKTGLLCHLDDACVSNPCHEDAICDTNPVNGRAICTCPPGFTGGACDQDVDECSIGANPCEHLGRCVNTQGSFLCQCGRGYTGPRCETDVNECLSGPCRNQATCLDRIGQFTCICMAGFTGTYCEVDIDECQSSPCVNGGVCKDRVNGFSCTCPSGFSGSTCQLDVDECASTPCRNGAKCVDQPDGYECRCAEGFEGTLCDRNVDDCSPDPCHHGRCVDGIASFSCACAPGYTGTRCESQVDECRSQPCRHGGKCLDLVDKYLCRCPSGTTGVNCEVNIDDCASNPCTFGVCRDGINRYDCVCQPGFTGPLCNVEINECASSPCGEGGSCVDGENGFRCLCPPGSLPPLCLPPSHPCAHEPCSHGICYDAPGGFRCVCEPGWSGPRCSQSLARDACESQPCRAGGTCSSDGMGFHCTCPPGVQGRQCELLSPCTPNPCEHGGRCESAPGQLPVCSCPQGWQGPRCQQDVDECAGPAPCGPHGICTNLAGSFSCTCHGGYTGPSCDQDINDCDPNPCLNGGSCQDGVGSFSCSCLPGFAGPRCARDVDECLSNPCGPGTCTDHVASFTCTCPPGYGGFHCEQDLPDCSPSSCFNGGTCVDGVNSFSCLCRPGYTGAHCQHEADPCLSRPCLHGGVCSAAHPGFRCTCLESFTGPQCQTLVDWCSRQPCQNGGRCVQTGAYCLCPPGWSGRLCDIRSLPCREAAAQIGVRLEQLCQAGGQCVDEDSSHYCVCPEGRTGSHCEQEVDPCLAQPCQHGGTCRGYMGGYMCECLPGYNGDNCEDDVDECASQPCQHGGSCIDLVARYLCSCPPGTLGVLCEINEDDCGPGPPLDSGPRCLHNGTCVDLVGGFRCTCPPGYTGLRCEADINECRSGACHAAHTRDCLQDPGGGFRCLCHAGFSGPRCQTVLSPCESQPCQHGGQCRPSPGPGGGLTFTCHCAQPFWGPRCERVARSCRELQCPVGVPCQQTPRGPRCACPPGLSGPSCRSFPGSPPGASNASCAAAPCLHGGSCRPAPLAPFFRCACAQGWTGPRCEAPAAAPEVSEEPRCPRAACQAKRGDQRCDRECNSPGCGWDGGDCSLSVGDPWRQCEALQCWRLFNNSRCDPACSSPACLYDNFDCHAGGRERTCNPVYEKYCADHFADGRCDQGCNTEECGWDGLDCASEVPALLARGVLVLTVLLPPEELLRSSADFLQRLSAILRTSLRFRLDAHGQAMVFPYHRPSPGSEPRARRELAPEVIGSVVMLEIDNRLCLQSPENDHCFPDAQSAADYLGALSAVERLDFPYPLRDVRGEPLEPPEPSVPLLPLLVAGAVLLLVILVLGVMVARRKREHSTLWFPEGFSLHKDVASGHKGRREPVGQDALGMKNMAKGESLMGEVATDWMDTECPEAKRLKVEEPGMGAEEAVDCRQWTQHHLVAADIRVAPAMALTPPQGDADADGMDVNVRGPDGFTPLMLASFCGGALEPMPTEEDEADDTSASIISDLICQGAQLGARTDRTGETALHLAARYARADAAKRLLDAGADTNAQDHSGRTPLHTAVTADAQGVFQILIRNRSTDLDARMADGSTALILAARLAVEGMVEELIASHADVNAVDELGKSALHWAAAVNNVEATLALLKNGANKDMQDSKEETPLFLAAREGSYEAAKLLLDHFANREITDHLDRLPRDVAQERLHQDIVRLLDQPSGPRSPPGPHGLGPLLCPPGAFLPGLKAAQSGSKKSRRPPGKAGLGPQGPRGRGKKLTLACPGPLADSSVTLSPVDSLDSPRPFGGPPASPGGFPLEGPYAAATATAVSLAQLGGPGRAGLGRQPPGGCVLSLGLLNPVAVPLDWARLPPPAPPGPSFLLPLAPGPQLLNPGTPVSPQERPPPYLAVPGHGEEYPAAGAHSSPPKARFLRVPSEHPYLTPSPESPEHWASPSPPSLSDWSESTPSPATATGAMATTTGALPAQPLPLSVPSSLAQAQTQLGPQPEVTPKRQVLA
Torsin-1A-interacting protein 2 (Homo sapiens), sequence (Q8NFQ8 whole entry, looked up): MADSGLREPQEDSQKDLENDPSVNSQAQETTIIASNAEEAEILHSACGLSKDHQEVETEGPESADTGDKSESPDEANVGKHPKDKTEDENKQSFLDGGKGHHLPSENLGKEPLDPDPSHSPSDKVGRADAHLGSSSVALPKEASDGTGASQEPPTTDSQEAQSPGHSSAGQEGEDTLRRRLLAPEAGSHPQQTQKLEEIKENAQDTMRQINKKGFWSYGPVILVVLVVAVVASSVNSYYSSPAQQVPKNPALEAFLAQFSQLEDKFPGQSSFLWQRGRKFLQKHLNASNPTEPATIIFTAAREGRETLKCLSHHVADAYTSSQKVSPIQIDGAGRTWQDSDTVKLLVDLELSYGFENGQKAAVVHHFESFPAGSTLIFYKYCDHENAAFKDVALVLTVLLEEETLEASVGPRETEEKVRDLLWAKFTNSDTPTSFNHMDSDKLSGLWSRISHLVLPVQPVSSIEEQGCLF
Pro-neuregulin-1, membrane-bound isoform (Homo sapiens), sequence (Q02297 whole entry, looked up, the tested form may be a part, canonical isoform): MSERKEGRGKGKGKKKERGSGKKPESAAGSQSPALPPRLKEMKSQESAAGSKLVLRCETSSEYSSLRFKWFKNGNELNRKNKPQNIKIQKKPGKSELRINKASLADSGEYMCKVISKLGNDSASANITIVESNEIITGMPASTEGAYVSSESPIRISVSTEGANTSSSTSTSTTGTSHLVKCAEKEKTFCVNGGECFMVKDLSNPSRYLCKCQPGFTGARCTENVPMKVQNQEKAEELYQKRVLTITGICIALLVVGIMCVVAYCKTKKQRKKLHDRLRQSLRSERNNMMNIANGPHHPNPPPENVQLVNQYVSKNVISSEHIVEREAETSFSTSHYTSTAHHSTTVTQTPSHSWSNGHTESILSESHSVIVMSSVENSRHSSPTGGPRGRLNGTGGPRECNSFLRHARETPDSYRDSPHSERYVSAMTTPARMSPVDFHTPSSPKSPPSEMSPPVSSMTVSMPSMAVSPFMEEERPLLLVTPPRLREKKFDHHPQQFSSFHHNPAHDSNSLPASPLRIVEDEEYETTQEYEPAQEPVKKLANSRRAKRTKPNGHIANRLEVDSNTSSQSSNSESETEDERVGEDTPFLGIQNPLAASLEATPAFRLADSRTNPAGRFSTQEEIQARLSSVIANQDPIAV

For `CC(C)N1C(=O)[C@@]2(Cc3ccccc31)c1ccccc1C(=O)N(Cc1ccccc1)[C@H]2c1ccc(CO)cc1`, the composite z-score was -0.244 in assay [1]; -0.164 in [2]; -0.204 in [3]; -0.125 in assay [4]; -0.291 in [5]; 0.251 in assay [6]. Further, the composite z-score is 0.322 in assay [7]; -0.0754 in assay [9]; -0.391 in assay [10]; -0.0364 in assay [11]; 0.0342 in [15]; -0.578 in [17]. Also, the composite z-score in [18] is 0.209; in [19] it was -0.508; in assay [20] it was -0.424. Also, the z-score in assay [8] was -0.0076 (inactive); in assay [12], 1.43 (inactive); in assay [13], 0.555 (inactive); in assay [14], -0.204 (inactive); in assay [16] it was 0.365 (inactive).
`C=C1C(=O)C=C2CN(C(=O)c3ccccc3)[C@@](Cc3ccc(F)cc3)(C(=O)OC)[C@@H]12`: the composite z-score in assay [1] is 0.891; in assay [2], -0.595; in [3], 0.25; in assay [4], 1.12; in assay [5], 1.71; in assay [6] it was 1.89. The composite z-score is 1.09 in assay [7]; 1.87 in [9]; -0.129 in assay [10]; 0.356 in [11]; 3.47 in assay [15]; 0.513 in assay [17]. Moreover, the composite z-score in assay [18] stood at 0.0319; in [19], 1.05; in [20], 0.0071. For the same compound, the z-score in assay [8] is 4.89 (inactive); in [12] it was -23.7 (active); in [13], -15.9 (active); in assay [14], -2.6 (inactive); in assay [16] it was -0.57 (inactive).
As to `COc1cc(Cc2cc3c(c(CCc4ccccc4)n2)[Si](C(C)C)(C(C)C)O[C@H]3c2ccccc2)cc(OC)c1OC`, the composite z-score was 0.962 in assay [1]; -0.133 in [2]; -0.0454 in assay [3]; 0.169 in [4]; -0.285 in [5]; -0.499 in [6]. The composite z-score in assay [7] is -0.44; in assay [9], -0.273; in [10], -0.0102; in [11] it was -0.651; in assay [15], -0.355; in [17], -0.0284. Besides, the composite z-score in assay [18] is -0.288; in assay [19] it was -0.446; in assay [20], -0.129. The z-score in assay [8] is -0.149 (inactive); in [12], -2.28 (inactive); in assay [13], -19.9 (active); in assay [14], -0.549 (inactive); in [16], -0.637 (inactive).
As to `N#Cc1ccc(NN2C(C(O)c3ccc(B(O)O)cc3)C=CC3CN(c4ccccc4)C(=O)C32)cc1` (stereo not given), the composite z-score was 0.057 in assay [1]; 0.239 in assay [2]; -0.0893 in assay [3]; 0.0196 in [4]; 0.074 in assay [5]; 0.501 in assay [6]. Besides, the composite z-score is 1.07 in [7]; -0.0118 in assay [9]; -0.439 in assay [10]; -0.188 in [11]; 0.847 in assay [15]; -0.0576 in assay [17]. Besides, the composite z-score is -0.345 in [18], 0.0787 in assay [19] and -0.0828 in assay [20]. Moreover, the z-score in assay [8] is 3.26 (inactive); in assay [12], 0.587 (inactive); in assay [13] it was 0.896 (inactive); in [14], 1.88 (inactive); in [16] it was 1.28 (inactive).
As to `C=C(CCCC)C(=O)CC[C@@H](OC(C)=O)c1ccc(OCCO)cc1`, the composite z-score in assay [1] was 0.0324; in [2], 1.11; in [3] it was -0.0909; in assay [4], 1.01; in assay [5] it was -0.626; in assay [6], 0.409. For the same compound, the composite z-score was 1.02 in assay [7]; 0.0685 in [9]; -0.134 in assay [10]; 1.01 in assay [11]; 0.742 in assay [15]; -0.178 in [17]. The composite z-score in assay [18] was 1.53; in assay [19] it was 1.13; in assay [20] it was -0.216. Also, the z-score in assay [8] was -0.0798 (inactive); in [12] it was -1.58 (inactive); in assay [13], -2.48 (inactive); in assay [14], -0.679 (inactive); in assay [16] it was 0.44 (inactive).
